# Compounds with a hit are over-represented: about 0.81% of the library has one in this group of screens.
# RE007 growth inh: less growth of the S. pombe RE007 Vpr strain; 360,000 compounds, 0.21% hits; AID 651644; S. pombe RE007 Vpr strain, BacTiter-Glo ATP luminescence, 24 h; Potency, µM (top dose mostly 92.2 µM), actives largely listed as inhibitors; active means well fitted falling curve with a large enough effect; inconclusive means small, poorly fitted or top-dose-only effect; inactive means no such curve, though single readings can be large or run the other way; further: nearly all actives have a fitted effect of over 50% in size
#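 Fission yeast strain RE007, carrying one chromosomally integrated HIV-1 vpr copy, was seeded at OD 0.01 in PMG+AL medium with 23 nL pinned compound. After 24 h at 30 °C and 99% humidity, viability was read by BacTiter-Glo luminescence.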
# LmPK inh: LmPK (Leishmania mexicana) enzyme inhibition; Q27686; purified LmPK, Kinase-Glo ATP luminescence, 1 h; Potency, µM (top dose mostly 57.5 µM), most hits filed as inhibitors; 290,000 compounds, 0.37% hits; AID 1721
# Target sequence (Q27686 whole entry, looked up): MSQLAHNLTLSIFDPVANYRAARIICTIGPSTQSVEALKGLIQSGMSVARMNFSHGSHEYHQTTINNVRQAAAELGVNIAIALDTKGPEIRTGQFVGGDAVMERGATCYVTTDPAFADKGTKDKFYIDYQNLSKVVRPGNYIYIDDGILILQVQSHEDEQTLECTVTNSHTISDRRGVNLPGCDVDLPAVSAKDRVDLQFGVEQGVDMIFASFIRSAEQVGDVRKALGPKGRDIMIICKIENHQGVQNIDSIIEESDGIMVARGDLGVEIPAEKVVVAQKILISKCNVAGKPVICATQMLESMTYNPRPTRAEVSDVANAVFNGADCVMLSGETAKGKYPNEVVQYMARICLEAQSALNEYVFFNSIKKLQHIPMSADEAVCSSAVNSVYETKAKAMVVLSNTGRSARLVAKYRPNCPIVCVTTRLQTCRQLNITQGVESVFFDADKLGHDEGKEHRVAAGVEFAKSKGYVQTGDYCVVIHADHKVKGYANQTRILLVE
#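 qHTS format; LmPK 0.1 nM; substrates PEP 0.5 mM and ADP 0.1 mM. One-hour room-temperature incubation, then coupled luciferase luminescence; 0.5 nM enzyme wells mark activation.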
# SARS PLpro yeast-1: blocks SARS-CoV papain-like protease in a yeast assay; 330,000 compounds, 0.19% hits; AID 485353; Potency, µM (top dose mostly 32.9 µM), most hits filed as activators; S. cerevisiae expressing SARS-CoV PLpro, growth rescue; calls by dose curve; further: nearly all actives have a fitted effect of over 55% in size
# AMA1 RON2 block: AMA1-RON2 (P. falciparum) interaction inhibition; AlphaScreen AMA1-biotinylated RON2 peptide binding; Potency, µM (highest dose often 58.2 µM), actives largely listed as inhibitors; 360,000 compounds, 0.2% hits; further: nearly all actives have a fitted effect of over 45% in size
#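 AMA1 (3D7) with his tag at 25 nM final met compounds first, then biotinylated RON2 peptide at 25 nM; detection used donor plus acceptor beads, 10 µg/mL apiece, read by AlphaScreen after 30 min at room temperature.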
# Tb PYK inh: T. brucei pyruvate kinase inhibition | AID 624173 | Potency, µM (highest dose often 76.8 µM), most hits filed as inhibitors | TbPYK enzyme, Kinase-Glo Plus ATP luminescence, 45 min | Q57TT1 | 410,000 compounds, 0.12% hits; further: nearly all actives have a fitted effect of over 50% in size
#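 Glycolytic pyruvate kinase of T. brucei was incubated with substrate, test compound and 130 uM ADP for 45 minutes at room temperature. Luminescent Kinase-Glo Plus signal was measured after 10 minutes.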
# SARS PLpro yeast-2: Validates SARS-CoV PLpro inhibitor hits in yeast. yeast expressing SARS-CoV PLpro, growth phenotype rescue. calls only. 1,000 compounds, 19% hits. shares compounds with SARS PLpro yeast-1; call rule not given here
# Hits are given with their value; n = inactive; u = inconclusive; x = not tested or not shown; + = active, no number; [ ] = dose if it differs, or a comment. Unless noted, the call rests on the fitted dose curve; in most records, active means well fitted curve in the direction sought with a large enough effect; inconclusive means small, poorly fitted or top-dose-only effect, or another doubt; inactive means no such curve, though single readings can be large; an effect the other way counts as inactive or inconclusive.
SMILES,RE007 growth inh,LmPK inh,SARS PLpro yeast-1,AMA1 RON2 block,Tb PYK inh,SARS PLpro yeast-2
CCN(C(=O)CSc1nnc(-c2ccccc2)o1)c1c(N)n(Cc2ccccc2)c(=O)[nH]c1=O,n,n,u,n,n,n
CN(C)c1ccc(-c2nc3ccccn3c2/N=C/c2ccc(Br)cc2)cc1,u,n,x,u,n,n
COc1ccc(CCn2c(C)cc(C(=O)CCl)c2C)cc1OC,n,n,10µM,n,n,+
Cc1ccc(C)c(S(=O)(=O)Nc2ccc(O)c3ccccc23)c1,n,u,n,u,n,x
CC(C)(C)n1ncc(Oc2ccccc2[N+](=O)[O-])c(Cl)c1=O,n,n,u,n,n,n
CC1(C)OC(=O)C(=NNc2ccccc2)C(=O)O1,n,n,n,n[11.6 µM],n,x
CCN(CC)c1ccc(N=Nc2ccc(S(=O)(=O)N(C)C)cc2)c(S(=O)(=O)NCC[n+]2ccccc2)c1,x,x,x,x,n,x
O=C(O)c1ccc(N=NN2CCCCCC2)cc1,n,n,12.6µM,n,n,n
CCCCCC(=O)NNC(=S)NC(=O)c1cccc([N+](=O)[O-])c1,x,n,11µM,n,u,n
CCCCC(=O)NC(c1ccc(N(CC)CC)cc1)c1ccc2cccnc2c1O (configuration not stated),n,n,4µM,n,n,u
O=C(N/N=C/c1ccccc1O)c1cccc(C(F)(F)F)c1,n,n,u,n,n,n
COCCNC(=S)N1CCN(S(=O)(=O)c2ccc(Cl)s2)CC1,n,n,x,n,n,n
O=Cc1c(NCCN2CCCC2)c2ccccc2[nH]c1=O,n,n,n,n,n,x
O=C(Nc1ccc(Cl)cc1)N(CCCN1CCOCC1)Cc1cccs1,n,n,u,n,n,n
COc1ccc(C(NC(C)=O)c2ccc3cccnc3c2O)c(OC)c1 (configuration not stated),n,n,2.24µM,n,n,+
NC(=O)CSc1nc2scc(-c3ccco3)c2c(=O)n1-c1ccccc1,n,u,n,u,u,x
O=C(c1cc(Cc2n[nH]c(=O)c3ccccc23)ccc1F)N1CCN(C(=O)C2CC2)CC1,x,x,x,x,n,x
N#CN(CC(N)=O)c1nc(N2CCCCC2)nc(N2CCCCC2)n1,n,n,u,n,n,n
CC(C)N1C/C(=C/c2ccsc2)C(=O)/C(=C/c2ccsc2)C1,n,n,22µM,n,n,n
O=C1c2ccccc2NC(c2cn[nH]c2-c2ccccc2)N1O (configuration not stated),n,n,u,n,n,n
CC1(C)CC(=O)C(C=NCCN2CCN(C(=S)Nc3ccccc3)CC2)=C(O)C1,n,n,u,n,n,n
O=C(Oc1c(-c2ccccc2)c(=O)n2c3c(cccc13)CC2)c1ccc(F)cc1,n,n,n,n,n,x
Cc1sc(NC(=O)c2ccccc2)c(C(=O)NC(C)C)c1C,n,n,u,n,n,n
Cc1ccc(-n2nc(C(=O)N3CCCCC3)c(=O)n(C)c2=O)cc1,x,x,x,x,n,x
CCCCC(CC)COS(=O)(=O)O (configuration not stated),x,x,x,x,n,x
SMILES,RE007 growth inh,LmPK inh,SARS PLpro yeast-1,AMA1 RON2 block,Tb PYK inh,SARS PLpro yeast-2
CC1CCN(C2=C(NS(=O)(=O)c3ccccc3)C(=O)c3ccccc3C2=O)CC1,n,n,n,u,n,x
COc1ccc(N2CCN(C3CCCN(C(=O)c4ccoc4)C3)CC2)cc1 (configuration not stated),n,n,n,n,n,x
CCCC(=O)NC(c1ccc2c(c1)OCO2)c1cc(Cl)c2cccnc2c1O (configuration not stated),n,n,2.8µM,n,n,n
COc1ccccc1NCC(=O)N/N=C/c1c(O)ccc2ccccc12,n,n,n,n,n,x
CCc1sc(N)nc1-c1ccccc1,n,n,u,n,n,n
CCC(=O)c1ccc(N2CCN(C(=O)c3cc([N+](=O)[O-])ccc3N3CCN(C)CC3)CC2)c(F)c1,n,n,u,n,n,+

# Screens from PubChem.
